From PubChem BioAssay
LASV entry inh: inhibitors of Lassa virus binding or cell entry; Lassa virus pseudotype entry inhibition, cell reporter; Potency, µM (titrated, usually from 37.9 µM), without a hit: at the top dose activity change, negative = inhibition, actives largely listed as inhibitors; hit rate 1.2% among 300,000; AID 540256; calls by dose curve; tested in HEK293 cells; also: potency is read from the fitted curve at half-maximal effect; nearly all actives have a fitted effect of over 50% in size
FMDV antiviral: blocks foot and mouth disease virus. Potency, µM (top dose mostly 57.9 µM), inactives show at the highest dose activity change, negative = inhibition, hits mostly inhibitors. FMDV antiviral cell-based qHTS. hit rate 1.2% among 410,000; calls by dose curve; tested in HEK293T cells; also: read-out not given here; potency is read from the fitted curve at half-maximal effect; nearly all actives have a fitted effect of over 45% in size
HCMV inh: blocks human cytomegalovirus replication; activity change, negative = inhibition, % at 57.5 µM; HFF cells, HCMV-luciferase reporter, 72 h; active compounds read low; hit rate 4.5% among 410,000; AID 1259415; in the data active = activity change below about -60%; inconclusive = no clear call, values can overlap the other calls; inactive = above about -39%
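Screen run at 2 compound doses on HFFs infected with reporter HCMV, MOI 1 PFU/cell. Luciferase activity from cell lysates at 72 h post infection gave inhibition relative to buffer-only and Salinomycin wells.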
MARV entry inh: blocks Marburg virus binding to or entry into cells; Marburg virus pseudotyped entry inhibition, cell reporter; Potency, µM (doses to about 37.8 µM), for the others: top-dose activity change, negative = inhibition, usual class: inhibitors; hit rate 1.8% among 300,000; calls by dose curve; tested in HEK293 cells; also: potency is read from the fitted curve at half-maximal effect
Giardia FBPA inh-1: Giardia lamblia aldolase inhibition | A8B2U2 | purified Giardia FBPA | Potency, µM (series often up to 59.6 µM), for the others: at the top dose activity, negative = inhibition, actives largely listed as inhibitors | hit rate 0.71% among 290,000 | AID 2451; also: potency is read from the fitted curve at half-maximal effect; nearly all actives have a fitted effect of over 55% in size
Target sequence (A8B2U2 whole entry, looked up): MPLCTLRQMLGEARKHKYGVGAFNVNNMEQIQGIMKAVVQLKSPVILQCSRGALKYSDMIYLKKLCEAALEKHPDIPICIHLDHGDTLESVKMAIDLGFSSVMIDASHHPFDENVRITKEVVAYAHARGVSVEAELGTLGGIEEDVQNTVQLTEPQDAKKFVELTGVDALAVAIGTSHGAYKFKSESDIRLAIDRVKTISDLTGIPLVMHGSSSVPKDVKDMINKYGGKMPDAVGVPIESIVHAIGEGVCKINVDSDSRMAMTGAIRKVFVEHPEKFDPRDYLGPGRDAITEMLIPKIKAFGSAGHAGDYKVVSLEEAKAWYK
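Giardia FBPA (40 nM reagent) was preincubated 10 min at RT with compound (up to 57.5 uM final), then substrate plus GAPDH/TPI/NAD/arsenate coupling system with diaphorase/resazurin was added; resorufin fluorescence (525/598 nm) was read after 20 min.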
HCV inhibitor: blocks hepatitis C virus | Huh7.5.1 HCVcc-Cre infection, luciferase reporter, 44 h | Potency, µM (doses to about 41.8 µM), inactives show top-dose activity change, negative = inhibition, actives largely listed as inhibitors | hit rate 3.4% among 340,000 | AID 651820; also: potency is read from the fitted curve at half-maximal effect
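After 44 h co-culture of compound, cells and HCVcc-Cre (~0.5 moi), substrate is added for 15 min at room temperature and luciferase measured over 15 sec. Cells were seeded at 1,000/well and pre-cultured 4 h.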
Giardia growth: Giardia lamblia growth inhibition. shares compounds with Giardia FBPA inh-1. Giardia lamblia trophozoite growth inhibition. Potency, µM (doses to about 57.5 µM), without a hit: at the top dose activity change, negative = inhibition, hits mostly inhibitors. hit rate 5% among 1,500. AID 2785;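 also: potency is read from the fitted curve at half-maximal effect; trophozoites exposed to compound for 48 h at 37 °C; nearly all actives have a fitted effect of over 70% in size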
Mammalian tox: mammalian cytotoxicity of Giardia aldolase inhibitor hits; AID 2786; shares compounds with Giardia FBPA inh-1; Potency, µM (top dose mostly 57.5 µM), for the others: top-dose viability change, negative = toxicity, hits mostly inhibitors; hit rate 4% among 1,500; mammalian cell viability counter-screen, qHTS;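 also: Chinese hamster ovary cells used as mammalian cytotoxicity surrogate; viability measured as cellular ATP by luminescence; potency is read from the fitted curve at half-maximal effect; compound exposure lasted 48 h before reading; nearly all actives have a fitted effect of over 60% in size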
Giardia FBPA inh-2: confirmation of Giardia fructose-bisphosphate aldolase inhibitors | Potency, µM (titrated, usually from 57.5 µM), for the others: at the top dose activity change, negative = inhibition, most hits filed as inhibitors | hit rate 5% among 1,500 | purified Giardia aldolase enzyme activity, qHTS | shares compounds with Giardia FBPA inh-1; also: potency is read from the fitted curve at half-maximal effect; nearly all actives have a fitted effect of over 45% in size
Rabbit FBPA inh: selectivity test for Giardia aldolase inhibitors: rabbit aldolase | shares compounds with Giardia FBPA inh-1 | Rabbit muscle FBPA enzyme inhibition, selectivity counter-screen | Potency, µM (series often up to 57.5 µM), inactives show top-dose activity, negative = inhibition, usual class: inhibitors | hit rate 4% among 1,500; also: potency is read from the fitted curve at half-maximal effect; nearly all actives have a fitted effect of over 60% in size
Target sequence (P00883 whole entry, looked up): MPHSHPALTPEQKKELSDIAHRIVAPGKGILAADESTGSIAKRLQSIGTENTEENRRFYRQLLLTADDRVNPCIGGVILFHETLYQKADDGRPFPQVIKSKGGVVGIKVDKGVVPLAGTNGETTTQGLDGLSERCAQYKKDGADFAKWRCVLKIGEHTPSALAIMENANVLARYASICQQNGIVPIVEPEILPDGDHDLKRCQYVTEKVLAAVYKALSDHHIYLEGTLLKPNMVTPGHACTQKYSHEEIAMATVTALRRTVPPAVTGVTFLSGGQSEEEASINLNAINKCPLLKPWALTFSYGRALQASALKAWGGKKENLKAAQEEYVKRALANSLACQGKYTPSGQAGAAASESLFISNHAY
GAPDH coupling: counter-screen for Giardia aldolase inhibitors: GAPDH coupling enzyme | shares compounds with Giardia FBPA inh-1 | GAPDH coupling enzyme counterscreen, biochemical, qHTS | Potency, µM (titrated, usually from 57.5 µM), for the others: at the highest dose activity change, negative = inhibition, most hits filed as inhibitors | hit rate 6% among 1,500 | AID 2795; also: potency is read from the fitted curve at half-maximal effect; nearly all actives have a fitted effect of over 55% in size
An asterisk follows results filed as active; u = inconclusive; x = no result shown; [ ] = remark or other dose. In the library only some 8.3% were active in any assay of this set; here they are far more common. Unless noted, calls follow the shape of the dose curve; as a rule, active = well fitted curve in the direction sought with a large enough effect; inconclusive = small, poorly fitted or top-dose-only effect, or another doubt; inactive = no such curve, though single readings can be large; an effect the other way counts as inactive or inconclusive. % is scaled to controls: 0 for no effect and ±100 for the full control effect.

SMILES	LASV entry inh	FMDV antiviral	HCMV inh	MARV entry inh	Giardia FBPA inh-1	HCV inhibitor	Giardia growth	Mammalian tox	Giardia FBPA inh-2	Rabbit FBPA inh	GAPDH coupling
O=C1c2ccccc2C(=O)c2c1ccc1c(=O)n(-c3ccccc3)[nH]c21	8%	-23%	-65*	-18%	-28%	u	x	x	x	x	x
Cc1cc(NC(=O)COCc2cc(-c3ccc(F)cc3)on2)ccc1Br	9%[46.1 µM]	-11%	3	x	x	x	x	x	x	x	x
OC[C@@H]1[C@@H](c2ccc(F)cc2)C(c2ccc(F)cc2)=NN1c1ccccc1	x	x	x	x	-8%[89.2 µM]	x	x	x	x	x	x
COc1ccc([C@]23Cc4cc(OC)c(OC)cc4C(O2)c2c(c4ccccc4oc2=O)O3)cc1	x	x	x	x	-5%[12.9 µM]	x	x	x	x	x	x
C=CCOC(=O)C(C(C)=O)[C@@H](NC(=O)OC)c1ccco1 (some centres undefined)	x	x	x	19%[14.2 µM]	x	x	x	x	x	x	x
COc1ccccc1N1CCN(CC(=O)Nc2ccc3c(c2)OCCO3)CC1	x	1%	-15	x	18µM*	-6%	61%	1%	7%	8%	8%
CC1CCN(c2ccc(/C=N\Nc3nncn3N)cc2[N+](=O)[O-])CC1	u	-18%	13	u	11µM*	-15%	11µM*	15%	u	-25%	u
C=C[C@@H]1c2c(F)cccc2N(S(=O)(=O)c2ccc(C)cc2)[C@H](c2ccc(C(=O)OC)cc2)C1(C#N)C#N	x	0%	-36	x	x	-14%	x	x	x	x	x
O=[N+]([O-])c1cc2c(cc1CN1CCN(CCOCCO)CC1)OCO2	x	-5%	56	x	10µM*	22%	-3%[10.4 µM]	9%	-18%	5%	2%
CC1CC(C)CN(C(=O)C(C)N(C)CC(=O)Nc2ccc(Cl)cc2)C1 (centres undefined)	x	-20%	-22	x	20µM*	u	-5%	-12%	-2%	5%	6%
CN(C)c1ccc(NC2=C(Cl)C(=O)c3ccccc3C2=O)cc1	u	u	-97*	u	u	10µM*	11µM*	33µM*	u	u	3.7µM*
COc1ccc(Nc2nnc(-n3nc(C)cc3C)c3ccccc23)cc1	2%[46.1 µM]	-14%	-13	-14%[46.1 µM]	x	x	x	x	x	x	x
CC1CCN(c2nc3ccccc3nc2N2CCC(C)CC2)CC1	x	x	x	0%	5%	x	x	x	x	x	x
COc1cc(C(=O)NCC(c2cccs2)N(C)C)cc(Cl)c1OC(C)C (centres undefined)	u	30%	-61*	-38%	7%	u	x	x	x	x	x
c1ccc2cc(OCCCn3ccnc3)ccc2c1	u	5%	10	3%[46.1 µM]	22µM*	-27%	106%	0%	0%	3%	13%
CCOC(=O)c1nn(-c2ccc(C)cc2)cc1O	u	2%	64	u	-7%	-3%	x	x	x	x	x
C=CCCC1CN(Cc2ccc(OC)cc2)S(=O)(=O)c2c(Oc3ccc(C(C)C)cc3)cccc2O1 (centres undefined)	x	x	-9	x	x	x	x	x	x	x	x
Cc1noc(C)c1C(=O)Nc1nc(-c2ccc(F)c(F)c2)cs1	14%	12%	-27	3%	x	u	x	x	x	x	x
N#Cc1ccc(Cl)cc1NC(=O)CNCc1cccs1	14%	31%	8	-1%	16µM*	21%	u	9%	2%	4%	8%
Cn1ccnc1SC(C(=O)O)c1ccccc1 (centres undefined)	x	-4%	14	x	14µM*	-3%	u	20%	5%	6%	3%
CCOC(=O)c1cc2c(=O)n3ccccc3nc2n(C(C)C)c1=NC(=O)C(C)(C)Oc1ccc(Cl)cc1	4%[46.1 µM]	-18%	12	-2%[46.1 µM]	x	x	x	x	x	x	x
OC1c2ccccc2-c2nc3ccccc3cc21 (centres undefined)	x	x	x	x	-20%	x	x	x	x	x	x
CN1CCC(NCCC(c2ccc(F)cc2)c2ccc(Cl)cc2)CC1 (centres undefined)	u	-7%	-97*	u	14µM*	2µM*	u	20µM*	7%	8%	-3%
COc1ccc(-n2c(CNC(=O)c3ccc(OC)cc3OC)nnc2SC)cc1	x	8%	x	x	x	x	x	x	x	x	x
CC(/C=N/NC(=O)c1ccccn1)=C\c1ccco1	x	37%	20	x	20µM*	16%	u	25µM*	u	-25%	u
SMILES	LASV entry inh	FMDV antiviral	HCMV inh	MARV entry inh	Giardia FBPA inh-1	HCV inhibitor	Giardia growth	Mammalian tox	Giardia FBPA inh-2	Rabbit FBPA inh	GAPDH coupling
CCOc1ccc(NC(=O)Cn2cnc3sc(C)c(S(=O)(=O)N4CCN(c5ccccc5OC)CC4)c3c2=O)cc1	-22%[46.1 µM]	0%	-1	u	x	x	x	x	x	x	x
COc1ccc2cc1Oc1ccc(cc1)C[C@H]1c3cc(c(OC)cc3CCN1C)Oc1c(OC)c(OC)cc3c1[C@H](C2)N(C)CC3	x	-23%	u	x	0%	u	x	x	x	x	x
Cc1cccc(-c2ncc(CN3CCN(C4CCCC4)C(CCO)C3)cn2)c1 (centres undefined)	-17%	-11%	-9	u	-9%	-52%	x	x	x	x	x
COc1c(CO)cc(CO)cc(CO)c1=O	x	-11%	x	x	-7%	x	x	x	x	x	x
CC(=O)c1ccc(OCC(O)CN2CCN(CC(O)COc3ccc(C(C)=O)cc3)CC2)cc1 (centres undefined)	1%	-26%	22	u	8%	-12%	x	x	x	x	x
O=C(NCCO)C(=O)Nc1c2c(nn1-c1ccc(F)cc1)CSC2	-11%[46.1 µM]	-10%	2	x	x	x	x	x	x	x	x
S=C(Nc1ccccc1Cl)NC1CCN(Cc2ccccc2)CC1	-17%	0%	-34	u	2%	u	x	x	x	x	x
COc1ccc(Cl)cc1NC(=O)c1cc(S(=O)(=O)N(C)Cc2ccccc2)ccc1F	13%[46.1 µM]	0%	-20	x	x	x	x	x	x	x	x
Nc1c(C(=O)NC2CC2)sc2nc3c(c(-c4ccco4)c12)CC/C3=C/c1ccco1	7%	-20%	x	4.5µM*	5.6µM*	u	x	x	x	x	x
Cc1ccc(C(=O)CSc2ncn[nH]2)cc1	u	43%	27	16%	28µM*	5%	6%[10.4 µM]	-7%	-1%	2%	0%
O/N=C/c1ccc2cccc(O)c2n1	x	27%	-7	x	7.1µM*	u	9%[10.4 µM]	-10%	2µM*	-29%	-28%
Nc1nc2c(s1)CCc1c-2cnn1-c1ccccc1	x	0%	x	x	0.4µM*	u	u	u	13µM*	14µM*	13µM*
CCOC(=O)C(Nc1ccc2ccccc2c1)C(=O)OCC	0%	-8%	-35	13%	3.5µM*	24%	-1%[38.3 µM]	-18%	u	u	40µM*
